Results taken from publication PMC5540273 (PLoS ONE, 2017).
Read-outs that look alike come from different tables or passages of the source.

Key:
[1] = tested on: ZAK; settings: concentration: 1 μM, replicates: in singlicate; n = 1
[2] = tested on: ZAP70; settings: concentration: 1 μM, replicates: in singlicate; n = 1
[3] = tested on: T1, p38-alpha; settings: n = 1
T1 construct: gene MAPK14

[4] = tested on: T2, p38-beta; settings: concentration: 1 μM, replicates: in singlicate; n = 1
T2 construct: gene MAPK11

[5] = tested on: p38-delta; settings: concentration: 1 μM, replicates: in singlicate; n = 1
[6] = tested on: T3, p38-gamma; settings: concentration: 1 μM, replicates: in singlicate; n = 1
T3 construct: gene MAPK12

[7] = concentration: 1 μM, replicates: in singlicate
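Further: KINOMEscan kinase panel screen.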

SMILES | %Inh [1] [%] | %Inh [2] [%] | %Inh [3, 7] [%] | %Inh [4] [%] | %Inh [5] [%] | %Inh [6] [%] | %Inh ([3]; 1 µM) [%]
Cc1nn2c(=O)cc(N3CCO[C@H](C)C3)nc2n1Cc1cccc(Cl)c1Cl [GSK2373693] | 15 | 0 | 66 | 0 | 15 | 0 | 
CN(c1ccc(F)c(NC(=O)c2cccc(OC(C)(C)C#N)c2Cl)c1)c1ccc2nc(NC(=O)C3CC3)sc2n1 | 64 | 0 | 70 | 6 | 0 | 37 | 
CCn1c(-c2nonc2N)nc2c(-c3ccccc3)ncc(OCCCN)c21.O=C(O)C(F)(F)F.O=C(O)C(F)(F)F [GSK260205] | 0 | 0 | 99.5 | 65 | 26 | 2 | 
N#Cc1cnc2cc(-c3cnc(CNCCN4CCOCC4)s3)ccc2c1Nc1ccc(Oc2ccccc2)cc1 [GW664114] | 95.6 | 59 | 0 | 0 | 37 | 0 | 
CCNc1nccc(-c2c(-c3ccc(F)cc3)ncn2C2CCN(C)CC2)n1 | 7 | 0 | 99.8 | 63 | 0 | 36 | 
Cn1cc(-c2ccc3c(c2)CCN3C(=O)Cc2cc(F)cc(F)c2F)c2c(N)ncnc21 [GSK2634140] | 0 | 0 | 0 | 0 | 14 | 2 | 
Cc1cc(-c2c(-c3ccc(F)cc3)ncn2CCCN2CCOCC2)nc(N)n1 [SB-222517] | 13 | 15 | 22 | 17 | 0 | 27 | 
Cc1ccccc1CC(=O)N1CCc2cc(-c3cn(C)c4ncnc(N)c34)ccc21 [GSK2603346] | 0 | 0 | 0 | 0 | 27 | 0 | 
CN(C)CCOc1ccc(-c2cc(-c3ccc(Cl)c(O)c3)c(-c3ccncc3)[nH]2)cc1.Cl.Cl [SB-684387] | 20 | 20 | 54 | 70 | 19 | 23 | 
COc1cc(Nc2nccc(N3CCC(NS(=O)(=O)c4ccc(NC(C)=O)cc4)CC3)n2)cc(OC)c1OC [GSK1379825] | 64 | 5 | 0 | 52 | 11 | 0 | 
Cc1ccc(Nc2ccnc(Nc3ccc(C)c(F)c3)n2)cc1O.Cl [GW582868] | 2 | 0 | 0 | 0 | 30 | 0 | 
O=C(Nc1n[nH]c2nc(-c3ccccc3O)ccc12)C1CC1 [SB-711880] | 0 | 0 | 0 | 0 | 0 | 39 | 
CC(C)c1nc(-c2cccc(NS(=O)(=O)c3c(F)cccc3F)c2)c(-c2ccnc(Nc3ccc(N4CCOCC4)nc3)n2)s1.Cl [GSK1723980] | 98.6 | 0 | 27 | 10 | 0 | 0 | 
CCOc1nccc(-c2c(-c3ccc(F)cc3)ncn2C2CCNCC2)n1 [SB-249175] | 15 | 32 | 99.3 | 100 | 4 | 43 | 
COc1cccc(-c2nc(-c3ccccc3)[nH]c2-c2ccncc2)c1 [SB-610250] | 5 | 0 | 98.2 | 32 | 44 | 0 | 
COc1cc(Nc2nccc(N3CCC(NC(=O)Nc4ccc5c(c4)OCO5)C3)n2)cc(OC)c1OC (stereo not drawn) [GSK1379766] | 34 | 0 | 0 | 0 | 24 | 0 | 
Cc1cc(-c2ccnc(Nc3cccc(C#N)c3)n2)cc(C)c1O [GSK1440913] | 16 | 2 | 0 | 0 | 99.7 | 91.6 | 
COC(=O)Nc1nc2cc(Oc3ccc(NC(=O)Nc4cccc(SC)c4)cc3)ccc2[nH]1.Cl [GW697999] | 96.3 | 0 | 54 | 0 | 28 | 4 | 
Nc1ncc(-c2ccc3nccc(-c4ccncc4)c3c2)cc1S(=O)(=O)N1CCCCC1 [GSK1693850] | 22 | 0 | 0 | 0 | 36 | 22 | 

SMILES | %Inh [1] [%] | %Inh [2] [%] | %Inh [3, 7] [%] | %Inh [4] [%] | %Inh [5] [%] | %Inh [6] [%] | %Inh ([3]; 1 µM) [%]
COc1cccc(NC(=O)NCCNc2ccnc(Nc3ccc(F)cc3)n2)c1 [GSK1379879] | 34 | 17 | 0 | 0 | 59 | 0 | 
Cl.O=C(Nc1ccc(Oc2ccc3[nH]c(NC(=O)c4ccco4)nc3c2)cc1)Nc1cc(C(F)(F)F)ccc1F [GW683134] | 99.2 | 0 | 65 | 74 | 39 | 0 | 
Cc1cccc(Nc2nc(NCCN)ncc2C(N)=O)c1 [GSK1292139] | 0 | 74 | 45 | 0 | 24 | 0 | 
Fc1cc(Cl)ccc1Nc1ccnc2cc(-c3ccc(CN4CCSCC4)o3)ccc12 [GW560106] | 52 | 0 | 35 | 0 | 36 | 0 | 
O=C(Nc1c(F)cccc1F)c1cc(C(=O)c2ccccc2F)c[nH]1 [GSK1326180] | 0 | 0 |  | 15 | 0 | 7 | 47
COc1cc(Nc2ccnc3cc(-c4ccncc4)ccc23)cc(OC)c1OC.Cl [GW494610] | 49 | 8 | 52 | 66 | 2 | 0 | 
O=C(O)C(F)(F)F.O=c1[nH]ccc2nc(N[C@@H]3CCNC3)nc(Nc3cc(Cl)cc(Cl)c3)c12 [GSK2188764] | 0 | 1 | 0 | 0 | 18 | 23 | 
CN(c1ccc(NC(=O)N2CCN(CCCN3CCOCC3)CC2)cc1)c1ccnc(Nc2ccc(CS(C)(=O)=O)cc2)n1.Cl [GW830899] | 5 | 0 | 9 | 0 | 0 | 41 | 
CS(=O)(=O)c1cccc(CNc2nc(Nc3ccc4c(c3)CCC(=O)N4)ncc2C(F)(F)F)c1 | 0 | 43 | 3 | 0 | 8 | 4 | 
Cc1cccc(Nc2nc(N[C@H]3CCCC[C@H]3N)ncc2C(N)=O)c1.Cl [GSK986310] | 0 | 92.9 | 0 | 0 | 45 | 0 | 
COc1ccc(NC(=O)c2ccoc2)cc1-c1ccc(C(=O)NCC2CC2)cc1 [GW810437] | 2 | 36 | 10 | 1 | 0 | 0 | 
CC(C)NCC(Cc1ccccc1)NC(=O)c1cc(Br)c(-c2ccnc3[nH]ccc23)s1.Cl.Cl (stereo not drawn) [GSK1383281] | 73 | 0 | 0 | 0 | 16 | 0 | 
CN(c1ccc2c(c1)nc(NCc1ccccc1)n2C)c1ccnc(Nc2ccc(CS(C)(=O)=O)cc2)n1.Cl [GW811603] | 4 | 27 | 2 | 0 | 27 | 0 | 
c1ccc(Oc2ccc(Nc3ccnc4cc(-c5ccc(CN6CCCCC6)o5)ccc34)cc2)nc1 [GW567143] | 66 | 0 | 0 | 0 | 0 | 0 | 
NCCC(NC(=O)c1cc(Br)c(-c2ccnc3[nH]ccc23)s1)c1ccccc1.O=C(O)C(F)(F)F.O=C(O)C(F)(F)F (stereo not drawn) [GSK1307810] | 10 | 0 | 8 | 0 | 21 | 0 | 
CN(c1ccc(NC(=O)Nc2cccc(Cl)c2)cc1)c1ccnc(N)n1.Cl [GW830707] | 0 | 0 | 0 | 6 | 0 | 0 | 
Cc1ccc(C)c(NC(=O)Nc2ccc(C)c(-c3ccc(C(=O)Nc4ccncc4)cc3)c2)c1 [GSK1398473] | 70 | 0 | 0 | 0 | 38 | 0 | 
Cc1ccc(O)cc1Nc1ccnc2ccc(C(C)(C)C)cc12 [GW856805] | 0 | 15 | 1 | 16 | 0 | 41 | 
